Compound activity deposited in PubChem by National Center for Advancing Translational Sciences (NCATS).
This is a sample that favours compounds with a hit; in the whole collection about 17% have one here.
TDP1 cell noCPT: qHTS for Inhibitors of human tyrosyl-DNA phosphodiesterase 1 (TDP1): qHTS in cells in absence of CPT; DT40 Tdp1-/- hTDP1 cells, no CPT, ATP luminescence, 48 h; Potency, µM (highest dose often 46.2 µM), most hits filed as inhibitors; 420,000 compounds, 15% hits; AID 686978, 2013; note: nearly all actives have a fitted effect of over 55% in size
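Seeded 400 DT40-hTDP1 cells/well (vehicle DMSO, no 20 nM CPT); pinned compounds; ≥48 hr at 37 °C; CellTiter-Glo luminescence as viability measure.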
TDP1 block: TDP1 (human) enzyme inhibition; 350,000 compounds, 0.28% hits; Potency, µM (highest dose often 130 µM), hits mostly inhibitors; recombinant TDP1, AlphaScreen DNA substrate cleavage; Q9NUW8; AID 485290; note: nearly all actives have a fitted effect of over 40% in size
Target sequence (Q9NUW8 whole entry, looked up): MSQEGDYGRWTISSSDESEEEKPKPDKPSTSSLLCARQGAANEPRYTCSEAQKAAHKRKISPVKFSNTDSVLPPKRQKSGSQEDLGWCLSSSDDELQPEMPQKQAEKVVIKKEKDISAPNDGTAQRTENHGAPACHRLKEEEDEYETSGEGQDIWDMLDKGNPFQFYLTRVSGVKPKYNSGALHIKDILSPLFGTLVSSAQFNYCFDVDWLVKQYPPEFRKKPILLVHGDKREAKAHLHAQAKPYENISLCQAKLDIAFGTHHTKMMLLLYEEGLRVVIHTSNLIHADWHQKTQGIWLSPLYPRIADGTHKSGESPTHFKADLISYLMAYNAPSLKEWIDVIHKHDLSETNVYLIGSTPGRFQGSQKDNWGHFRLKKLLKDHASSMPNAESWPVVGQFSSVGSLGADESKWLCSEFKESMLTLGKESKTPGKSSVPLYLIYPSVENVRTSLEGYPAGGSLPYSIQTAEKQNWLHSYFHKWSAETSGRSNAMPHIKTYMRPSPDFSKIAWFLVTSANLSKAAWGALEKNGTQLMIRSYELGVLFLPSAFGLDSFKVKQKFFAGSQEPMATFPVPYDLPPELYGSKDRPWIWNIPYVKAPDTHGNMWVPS
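AlphaScreen read-out: signal falls as enzyme removes the 3' tyrosine-FITC from a 5'-biotinylated DNA oligo (15 nM, 5 min, RT). Enzyme was E. coli-made recombinant Tdp1 at 1 nM, exposed to compound for 15 min beforehand; beads 10 ug/ml, 10 min.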
TDP1 cell CPT: DT40-hTDP1 cell growth loss with CPT | chicken DT40 Tdp1-/-;hTDP1 cells + 20 nM CPT, ATP luminescence, 48 h | Potency, µM (series often up to 46.2 µM), most hits filed as inhibitors | 420,000 compounds, 12% hits | AID 686979; note: nearly all actives have a fitted effect of over 55% in size
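Chicken DT40 Tdp1-/- cells stably complemented with human TDP1 were seeded at 400 cells/well in medium containing 20 nM camptothecin, exposed to pin-transferred compounds, and grown at 37 °C for at least 48 hr. Viability was read as ATP luminescence.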
ClpP mod: qHTS Assay for Activators of ClpP. ATP-dependent Clp protease proteolytic subunit (Bacillus subtilis (strain 168)), P80244. purified B. subtilis ClpP, FRET peptide cleavage, 20 min. Potency, µM (highest dose often 57.5 µM). 340,000 compounds, 1.9% hits. AID 651965, 2013; active = well fitted falling curve with a large enough effect; inconclusive = small, poorly fitted or top-dose-only effect; inactive = no such curve, though single readings can be large or run the other way; note: the source files actives as falling curves though it sought activators and does not explain the sign; nearly all actives have a fitted effect of over 65% in size
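Purified B. subtilis ClpP, 10 microg/mL final in Tris/HCl pH8 with KCl, BSA, glycerol and Tween-20, cleaved an Abz/nitrotyrosine-quenched decapeptide. Fluorescence (ex 320, em 430) was read at 0 and 20 min at room temperature. Delta was normalized to 5.8 microM ADEP and DMSO/no-enzyme controls.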
Of the large screens only hits and unclear results are named; the others gave an inactive call. Unless noted, calls come from the whole dose curve; as a rule, active = well fitted curve in the direction sought with a large enough effect; inconclusive = small, poorly fitted or top-dose-only effect, or another doubt; inactive = no such curve, though single readings can be large; an effect the other way counts as inactive or inconclusive.

Cc1cc2n(n1)CCC(=O)N2Cc1ccc(C(=O)Nc2cc(Cl)ccc2C)cc1	TDP1 cell noCPT 21µM, TDP1 cell CPT inconclusive
C=CCCC(=O)N1C[C@H]2CON(C)[C@H]2C[C@H]1c1cccc(Oc2ccccc2)c1	TDP1 cell noCPT inconclusive, TDP1 cell CPT inconclusive (no result: TDP1 block)
C=CCNc1nc(-c2ccccc2)c(C(=O)OCC)cc1C#N	TDP1 cell noCPT 10µM, TDP1 cell CPT inconclusive (no result: TDP1 block)
CC(=O)NCCC1CCCCN1Cc1nc(Cc2cccc(C(F)(F)F)c2)no1 (centres undefined)	none (no result: TDP1 block, ClpP mod)
Cc1cc(Sc2ccc([N+](=O)[O-])cn2)ccc1Br	TDP1 cell noCPT inconclusive (no result: TDP1 block)
Cc1ccc(OCCn2cc(C=O)c3ccccc32)cc1	TDP1 cell noCPT inconclusive, TDP1 cell CPT inconclusive
CC(C)NC(=O)N(O)C1N(Cc2ccc3c(c2)OCO3)C(=S)SC1(C)C (centres undefined)	TDP1 cell noCPT 14.6µM, TDP1 cell CPT inconclusive
S=C(c1ccc(-c2cccc(Cl)c2)o1)N1CCCCC1	TDP1 cell noCPT inconclusive (no result: ClpP mod)
COc1ccc(CNc2ncnc3c2c(-c2ccccc2)cn3-c2ccccc2)cc1	TDP1 cell noCPT 20.6µM, TDP1 cell CPT inconclusive, ClpP mod 25.1µM
Cc1cccc(-c2nc3ccccc3n3c(-c4ccccc4)c4c(=O)n(C)c(=O)n(C)c4c23)c1	none
COc1cccc(CC(=O)Nc2ccc(N3CCOCC3)c(S(=O)(=O)Nc3ccccc3OC)c2)c1	ClpP mod inconclusive (no result: TDP1 block)
FC(F)(F)c1ccc(Cl)c(N/N=C/c2ccc(N3CCOCC3)s2)c1	TDP1 cell noCPT inconclusive
CC1CCN(C(=O)c2[nH]cnc2C(=O)N[C@@H](C)c2ccccc2)CC1	none
Cc1nc(N2CCN(Cc3ccc4c(c3)OCO4)CC2)c2cc(-c3ccccc3)sc2n1	TDP1 cell noCPT 23.1µM, TDP1 cell CPT 18.4µM (no result: ClpP mod)
COC(=O)C(/C=C/C(C)Cc1cc(Br)cc(OCc2ccccc2)c1OC)OCc1ccccc1 (centres undefined)	none (no result: TDP1 cell noCPT, TDP1 cell CPT, ClpP mod)
COc1cccc(/C=N/Nc2nc3ccccc3[nH]2)c1OC	none
Cc1cc(Nc2cc(Cl)cc(Cl)c2)nc(N)n1	TDP1 cell noCPT 10µM, TDP1 cell CPT inconclusive
Cc1ccc(S(=O)(=O)N2CCN(C(=O)COC(=O)c3ccc(Cl)c(S(N)(=O)=O)c3)CC2)c(C)c1	none (no result: TDP1 block)
COc1ccc(C2c3c(-c4ccccc4O)n[nH]c3C(=O)N2Cc2ccco2)cc1 (centres undefined)	TDP1 cell noCPT inconclusive, TDP1 cell CPT inconclusive
COc1ccc(OCC(=O)Nc2ccccc2C(=O)OCc2cc(=O)n3nc(C)sc3n2)cc1	TDP1 cell noCPT inconclusive, TDP1 cell CPT inconclusive, ClpP mod inconclusive
Cc1ccc(C(=O)Nc2ccc(N3CCOCC3)nc2N2CCOCC2)cc1	TDP1 cell noCPT inconclusive (no result: ClpP mod)
COc1ccc([C@H]2/C=C\CN(C(=O)C3CC3)[C@@H](C)C(=O)N2Cc2ccc(F)cc2)cc1	TDP1 cell noCPT 12µM, TDP1 cell CPT 23µM (no result: TDP1 block)
Cc1cccc(N2C(=O)/C(=C\c3ccc(C(=O)O)cc3)c3ccccc3C2=O)c1	TDP1 cell noCPT inconclusive, TDP1 cell CPT 18µM
COc1cccc(NC(=O)c2sc3nc(C)c(C(=O)Nc4ccc(C)cc4C)c(-c4ccccc4Cl)c3c2N)c1	TDP1 cell noCPT inconclusive
CN(C)CCC(=O)C(Cc1ccccc1)c1ccccc1 (centres undefined)	TDP1 cell noCPT 4.6µM, TDP1 cell CPT 5.2µM (no result: TDP1 block, ClpP mod)
COc1cccc(CNS(=O)(=O)c2ccc3c(c2)CC(C)N3C(=O)C2CC2)c1 (centres undefined)	TDP1 cell noCPT 10.3µM, TDP1 cell CPT 20.6µM
CC(=O)c1c(C)cc(C)c(CSc2nnc(-c3ccco3)o2)c1C	TDP1 cell noCPT 22µM, TDP1 cell CPT 13µM
COc1ccc(NC(=O)Nc2cccs2)cc1Cl	TDP1 cell noCPT 23µM, TDP1 cell CPT inconclusive
COc1ccc(-c2noc(-c3ccc(NC4CCCC4)c([N+](=O)[O-])c3)n2)cc1OC	none
Cc1ccc(C(=O)NNc2c3ccccc3nc3ccccc23)cc1	TDP1 cell noCPT 10µM, TDP1 cell CPT 13µM (no result: TDP1 block, ClpP mod)
Cc1ccc(N(Cc2cc(=O)[nH]c3ccccc23)C(=O)CCl)c(C)c1	TDP1 cell noCPT 14.6µM, TDP1 cell CPT 14.6µM (no result: TDP1 block, ClpP mod)
C=C[C@@H]1c2cc(C)ccc2N(S(=O)(=O)c2ccc(C)cc2)[C@H](c2ccccc2)C1(C#N)C#N	TDP1 cell noCPT 10µM, TDP1 cell CPT 7.9µM
CCOc1ccc(NS(=O)(=O)c2ccc(C(=O)N(C)CCc3ccc(OC)c(OC)c3)cc2)cc1	TDP1 cell noCPT inconclusive, TDP1 cell CPT inconclusive
Cc1ccccc1C(=O)Nc1cccc(C(=O)OCc2cc(=O)n3c(C)csc3n2)c1	TDP1 cell noCPT inconclusive, TDP1 block inconclusive
COC(=O)c1cn([C@@H]2C[C@@H](C(=O)N3CCCCCC3)N(Cc3cc4ccccc4s3)C2)nn1	none (no result: TDP1 block, ClpP mod)
COc1ccc(C(=O)COC(=O)C2CCC(=O)N2)cc1 (centres undefined)	none (no result: ClpP mod)
CC1=C(C(=O)N(C(C)C)C(C)C)CC(CC(=O)NCc2cccc3ccccc23)C(=O)N1Cc1ccc(F)cc1 (centres undefined)	TDP1 cell noCPT inconclusive, TDP1 cell CPT inconclusive (no result: TDP1 block)
O=C(c1cscn1)N1CCOc2ccc(CN3CCC(Oc4cccnc4)CC3)cc2C1	TDP1 cell noCPT 0.29µM, TDP1 cell CPT inconclusive (no result: TDP1 block, ClpP mod)
CCCCOC(=O)c1ccc(N=Nc2c(C)c(C#N)c(O)[nH]c2=O)cc1	TDP1 cell noCPT 23µM, TDP1 cell CPT inconclusive
O=[N+]([O-])c1ccc(N=Cc2ccc(Br)c([N+](=O)[O-])c2)cc1	TDP1 cell noCPT 5.17µM, TDP1 cell CPT 5.17µM
COc1ccc(CCNC(=O)c2ccc(N(C)S(=O)(=O)c3ccc(C)cc3)cc2)cc1OC	TDP1 cell noCPT 21µM, TDP1 cell CPT 21µM
Clc1ccc(-n2nnnc2Sc2ncnc3sccc23)cc1	TDP1 cell noCPT 1.84µM, TDP1 cell CPT 2.31µM (no result: TDP1 block)
COc1cccc(-c2nnc(SCc3cccnc3)o2)c1	none
CCc1sc(C(=O)Nc2ccc(N3CCOCC3)cc2)cc1C	TDP1 cell noCPT inconclusive, TDP1 cell CPT 21µM (no result: ClpP mod)
CC(=O)c1ccc(N2CCN(C(=O)Nc3ccc(Cl)cc3)CC2)cc1	TDP1 cell noCPT 10µM, TDP1 cell CPT inconclusive
CCOc1ccc(NC(C)C(=O)N/N=C/c2ccc([N+](=O)[O-])cc2)cc1 (centres undefined)	none (no result: TDP1 cell noCPT, TDP1 cell CPT, ClpP mod)
CC(C)C[C@@H]1O[C@H](CCc2ccccc2)Cc2[nH][nH]c(=O)c21	TDP1 cell noCPT inconclusive, TDP1 cell CPT inconclusive (no result: TDP1 block)
O=C(Nc1ccc(-c2csc(Nc3ccccc3)n2)cc1)c1cccc(C(F)(F)F)c1	TDP1 cell noCPT 4.11µM, TDP1 cell CPT 2.91µM, ClpP mod inconclusive
Cn1cc(CN2CCC(C(=O)NC(c3ccc(-c4ccccc4)cc3)c3cnccn3)CC2)c2ccccc21 (centres undefined)	TDP1 cell noCPT 16µM, TDP1 cell CPT 13µM (no result: TDP1 block)
CCC(=O)N1CCc2cc(S(=O)(=O)CCC(=O)N3CCN(c4ccc(C(C)=O)cc4)CC3)ccc21	TDP1 cell noCPT 7.3µM, TDP1 cell CPT 18µM
Cc1cccc(OCCn2c(NC(=O)c3ccco3)nc3ccccc32)c1	TDP1 cell noCPT inconclusive, TDP1 cell CPT 26µM
COCCNC(=S)Nc1ccc(N2CCCCC2)cc1	TDP1 cell noCPT inconclusive, TDP1 cell CPT inconclusive
